Measured values taken from paper PMC10812921, “Transcriptional Coactivator BOB1 (OBF1, OCA-B) Modulates the Specificity of DNA Recognition by the POU-Domain Factors OCT1 and OCT2 in a Monomeric Configuration”.

Tests used:
POU1 (OCT1 POU domain) = POU1 (OCT1 POU domain) (human, UniProt P14859 260-458); test: EMSA-SELEX-seq; no BOB1; 20 mM Tris-HCl pH 7.6, 140 mM NaCl, 10% glycerol, 0.5 mM EDTA, 0.05% Triton X-100, 0.1 mg/mL BSA, 0.1 mg/mL poly(dI-dC), 5 mM DTT, room temperature, 20 min; high values mean tight binding; conditions: protein: recombinant; dsDNA, one strand shown
POU1 (OCT1 POU domain), sequence (P14859 260-458): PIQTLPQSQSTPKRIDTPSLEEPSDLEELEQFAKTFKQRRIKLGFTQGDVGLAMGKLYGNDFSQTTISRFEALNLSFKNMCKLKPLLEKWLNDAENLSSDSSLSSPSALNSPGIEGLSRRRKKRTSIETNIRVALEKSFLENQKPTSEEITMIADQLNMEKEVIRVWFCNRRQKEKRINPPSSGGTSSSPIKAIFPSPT
In short: (§1)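 With or without 28 ng coactivator protein, 30 ng of tagged POU-domain protein was combined with 300 ng of a PCR-amplified double-stranded random 35-nt library in 20 μL Tris–HCl pH 7.6 binding buffer for 20 min at RT. The protein came from E. coli BL21 and had been purified under denaturing conditions and renatured. Four rounds of cutting complex bands from native 6% PAGE, elution and PCR amplification preceded Illumina sequencing. The binding preference figure is the percentage of sequenced 8-mers matching a motif pattern.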

POU2 (OCT2 POU domain) = molecular target: T1, POU2 (OCT2 POU domain) (human, UniProt P09086 175-386); test: as above; conditions: protein: recombinant; dsDNA, one strand shown
T1 sequence: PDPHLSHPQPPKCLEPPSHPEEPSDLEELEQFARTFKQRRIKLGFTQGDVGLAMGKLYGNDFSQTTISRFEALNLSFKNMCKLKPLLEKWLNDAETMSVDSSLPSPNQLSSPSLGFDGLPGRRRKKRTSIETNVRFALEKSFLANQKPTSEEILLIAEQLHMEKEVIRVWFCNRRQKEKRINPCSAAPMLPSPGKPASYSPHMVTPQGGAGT
In short: as §1

[1] = molecular target: POU1 (OCT1 POU domain);BOB1 (OBF1, OCA-B) (human;human, UniProt P14859;Q16633 260-458;1-256, |); test: EMSA-SELEX-seq; with BOB1 (ternary complex band); 20 mM Tris-HCl pH 7.6, 140 mM NaCl, 10% glycerol, 0.5 mM EDTA, 0.05% Triton X-100, 0.1 mg/mL BSA, 0.1 mg/mL poly(dI-dC), 5 mM DTT, room temperature, 20 min; high values mean tight binding; conditions: protein: recombinant;recombinant; copies: 1;1; dsDNA, one strand shown
In short: as §1

[2] = molecular target: T2, POU2 (OCT2 POU domain);BOB1 (OBF1, OCA-B) (human;human, UniProt P09086;Q16633 175-386;1-256, |); test: as above; conditions: protein: recombinant;recombinant; copies: 1;1; dsDNA, one strand shown
T2 sequence 1: T1 sequence
T2 sequence 2: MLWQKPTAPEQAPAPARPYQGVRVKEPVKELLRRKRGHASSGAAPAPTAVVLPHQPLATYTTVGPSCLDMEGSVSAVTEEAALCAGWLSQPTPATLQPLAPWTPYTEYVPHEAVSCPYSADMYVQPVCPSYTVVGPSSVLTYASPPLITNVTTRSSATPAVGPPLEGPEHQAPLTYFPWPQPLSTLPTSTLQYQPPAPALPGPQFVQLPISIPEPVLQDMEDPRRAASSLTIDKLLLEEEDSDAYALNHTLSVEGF
In short: as §1

Sequence	binding signal (POU1 (OCT1 POU domain))	binding signal (POU2 (OCT2 POU domain))	binding signal [1]	binding signal [2]
ATCCAAAT	0.131 % of ANNNNAAN 8-mers	0.11 % of ANNNNAAN 8-mers	0.209 % of ANNNNAAN 8-mers	0.133 % of ANNNNAAN 8-mers
AAATAAAT	0.261 % of ANNNNAAN 8-mers	0.275 % of ANNNNAAN 8-mers	0.232 % of ANNNNAAN 8-mers	0.22 % of ANNNNAAN 8-mers
AACCGAAG	0.0172 % of ANNNNAAN 8-mers	0.0201 % of ANNNNAAN 8-mers	0.0168 % of ANNNNAAN 8-mers	0.014 % of ANNNNAAN 8-mers
ACGGGAAA	0.0492 % of ANNNNAAN 8-mers	0.0564 % of ANNNNAAN 8-mers	0.0496 % of ANNNNAAN 8-mers	0.0586 % of ANNNNAAN 8-mers
ACCGTAAG	0.0191 % of ANNNNAAN 8-mers	0.0155 % of ANNNNAAN 8-mers	0.0195 % of ANNNNAAN 8-mers	0.0281 % of ANNNNAAN 8-mers
AGACTAAA	0.0374 % of ANNNNAAN 8-mers	0.0443 % of ANNNNAAN 8-mers	0.0297 % of ANNNNAAN 8-mers	0.0289 % of ANNNNAAN 8-mers
ATGAAAAC	0.0717 % of ANNNNAAN 8-mers	0.0604 % of ANNNNAAN 8-mers	0.0956 % of ANNNNAAN 8-mers	0.0586 % of ANNNNAAN 8-mers
AGTTCAAT	0.0446 % of ANNNNAAN 8-mers	0.0432 % of ANNNNAAN 8-mers	0.046 % of ANNNNAAN 8-mers	0.0421 % of ANNNNAAN 8-mers
AGCATAAC	0.082 % of ANNNNAAN 8-mers	0.099 % of ANNNNAAN 8-mers	0.0207 % of ANNNNAAN 8-mers	0.038 % of ANNNNAAN 8-mers
AGTCCAAA	0.0256 % of ANNNNAAN 8-mers	0.0299 % of ANNNNAAN 8-mers	0.0332 % of ANNNNAAN 8-mers	0.0281 % of ANNNNAAN 8-mers
ACACAAAC	0.0236 % of ANNNNAAN 8-mers	0.019 % of ANNNNAAN 8-mers	0.0398 % of ANNNNAAN 8-mers	0.0297 % of ANNNNAAN 8-mers
AATGGAAA	0.242 % of ANNNNAAN 8-mers	0.155 % of ANNNNAAN 8-mers	0.268 % of ANNNNAAN 8-mers	0.164 % of ANNNNAAN 8-mers
ATTACAAG	0.0515 % of ANNNNAAN 8-mers	0.0875 % of ANNNNAAN 8-mers	0.048 % of ANNNNAAN 8-mers	0.0413 % of ANNNNAAN 8-mers
AGGGCAAA	0.0568 % of ANNNNAAN 8-mers	0.0466 % of ANNNNAAN 8-mers	0.0675 % of ANNNNAAN 8-mers	0.0462 % of ANNNNAAN 8-mers
ACCTAAAG	0.0145 % of ANNNNAAN 8-mers	0.0173 % of ANNNNAAN 8-mers	0.0219 % of ANNNNAAN 8-mers	0.0223 % of ANNNNAAN 8-mers
AACATAAG	0.0694 % of ANNNNAAN 8-mers	0.0731 % of ANNNNAAN 8-mers	0.041 % of ANNNNAAN 8-mers	0.0396 % of ANNNNAAN 8-mers
AATCGAAT	0.087 % of ANNNNAAN 8-mers	0.0926 % of ANNNNAAN 8-mers	0.078 % of ANNNNAAN 8-mers	0.0916 % of ANNNNAAN 8-mers
AGGAAAAA	0.134 % of ANNNNAAN 8-mers	0.0909 % of ANNNNAAN 8-mers	0.18 % of ANNNNAAN 8-mers	0.102 % of ANNNNAAN 8-mers
AGACGAAA	0.0309 % of ANNNNAAN 8-mers	0.0472 % of ANNNNAAN 8-mers	0.0343 % of ANNNNAAN 8-mers	0.0264 % of ANNNNAAN 8-mers
AGTTGAAG	0.0355 % of ANNNNAAN 8-mers	0.0316 % of ANNNNAAN 8-mers	0.0398 % of ANNNNAAN 8-mers	0.0338 % of ANNNNAAN 8-mers
AGGCGAAT	0.0618 % of ANNNNAAN 8-mers	0.069 % of ANNNNAAN 8-mers	0.0593 % of ANNNNAAN 8-mers	0.0743 % of ANNNNAAN 8-mers
AAGCTAAG	0.0248 % of ANNNNAAN 8-mers	0.0322 % of ANNNNAAN 8-mers	0.0187 % of ANNNNAAN 8-mers	0.0272 % of ANNNNAAN 8-mers
AGGAAAAT	0.287 % of ANNNNAAN 8-mers	0.2 % of ANNNNAAN 8-mers	0.507 % of ANNNNAAN 8-mers	0.347 % of ANNNNAAN 8-mers
ATTGGAAT	0.141 % of ANNNNAAN 8-mers	0.18 % of ANNNNAAN 8-mers	0.0968 % of ANNNNAAN 8-mers	0.0966 % of ANNNNAAN 8-mers
AGCGAAAC	0.0183 % of ANNNNAAN 8-mers	0.023 % of ANNNNAAN 8-mers	0.0137 % of ANNNNAAN 8-mers	0.0198 % of ANNNNAAN 8-mers
ACCAAAAG	0.0236 % of ANNNNAAN 8-mers	0.0196 % of ANNNNAAN 8-mers	0.0273 % of ANNNNAAN 8-mers	0.019 % of ANNNNAAN 8-mers
ATAGTAAG	0.0633 % of ANNNNAAN 8-mers	0.0806 % of ANNNNAAN 8-mers	0.0656 % of ANNNNAAN 8-mers	0.0619 % of ANNNNAAN 8-mers
AGAGGAAG	0.0358 % of ANNNNAAN 8-mers	0.0432 % of ANNNNAAN 8-mers	0.0441 % of ANNNNAAN 8-mers	0.0413 % of ANNNNAAN 8-mers
AGGGTAAG	0.0503 % of ANNNNAAN 8-mers	0.0541 % of ANNNNAAN 8-mers	0.0531 % of ANNNNAAN 8-mers	0.0776 % of ANNNNAAN 8-mers
ATTTGAAT	1.84 % of ANNNNAAN 8-mers	1.5 % of ANNNNAAN 8-mers	1.92 % of ANNNNAAN 8-mers	2.32 % of ANNNNAAN 8-mers
